Compound activity (PubChem)
An excerpt weighted towards active compounds, which were near 11% of everything screened.
Luciferase inh = blocks purified firefly luciferase enzyme activity; P08659; purified P. pyralis luciferase, luminescence, biochemical; Potency, µM (series often up to 115 µM), usual class: inhibitors; 76,000 compounds, 2.5% hits; further: nearly all actives have a fitted effect of over 65% in size
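Luminescence read by CCD imaging after purified firefly luciferase (10nM final) was added to substrate buffer holding 10uM D-luciferin and 10uM ATP, pH 7.5, pre-dosed with compound.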
HEK293 tox = kills HEK 293 cells; Potency, µM (series often up to 115 µM), without a hit: top-dose activity change, negative = cytotoxicity, usual class: inhibitors; HEK 293 viability, ATP luminescence (CellTiter-Glo), 48-72 h; AID 1345083; 94,000 compounds, 6.6% hits; further: nearly all actives have a fitted effect of over 60% in size
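ATP-coupled CellTiter-Glo luminescence served as viability read-out, recorded 10 min after reagent addition at room temperature. HEK 293 cells, 250 cells/well, had been incubated with pintool-transferred compound for 48 or 72 hr at 37 degree Celsius.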
NIH3T3 tox = NIH 3T3 cell cytotoxicity | NIH 3T3 viability, CellTiter-Glo ATP luminescence, 48-72 h | 94,000 compounds, 4.3% hits | AID 1345082 | Potency, µM (highest dose often 96.7 µM), for the others: at the highest dose activity change, negative = cytotoxicity, actives largely listed as inhibitors; further: nearly all actives have a fitted effect of over 55% in size
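Cytotoxicity is measured as loss of cellular ATP: NIH 3T3 cells (400/well) are exposed to compound for 48 or 72 hr at 37 °C, then CellTiter-Glo luminescence is imaged after 10 min at room temperature.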
hNpr1 antagonist = human Npr1 receptor antagonism. P16066. HEK293 hNpr1 GloSensor cGMP, ANP-stimulated luminescence. Potency, µM (highest dose often 46.3 µM), for the others: top-dose activity change, negative = inhibition, hits mostly inhibitors. 76,000 compounds, 1.6% hits. AID 1347048; calls by dose curve; further: nearly all actives have a fitted effect of over 60% in size
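Compound pre-incubated 30 min at room temperature on GloSensor-loaded HEK293 cells stably carrying hNpr1 and the pGS-40F cGMP biosensor. Stimulation uses hNppA at 0.1 nM final; luminescence is taken at baseline and 20 min post-agonist.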
Starred values were filed as active, the others as inactive; i = inactive; ? = inconclusive; / = no result given; ! = not confirmed by another sample; [ ] = dose if it differs, or a comment. Unless noted, the call rests on the fitted dose curve; in most records, active means well fitted curve in the direction sought with a large enough effect; inconclusive means small, poorly fitted or top-dose-only effect, or another doubt; inactive means no such curve, though single readings can be large; an effect the other way counts as inactive or inconclusive. On the % scale 0 is the no-effect control and ±100 the full control effect; potency means the concentration at half of the fitted maximal effect.

SMILES	Luciferase inh	HEK293 tox	NIH3T3 tox	hNpr1 antagonist
Cn1ncc2c(NCCc3nnc(N)s3)nc(-c3ccncc3)nc21	i	-10%	-30%	10%
CCC[C@@H]1CN(C(=O)C2(c3ccc(F)cc3)CCOCC2)C[C@H]1N(C)C	i	-12%	-15%	-1%
NCc1ccc(-c2cccc(O)c2)cc1	/	89µM*	89µM*	/
O=C1c2c(nc(COc3cccc(F)c3)n2Cc2ccccc2)NCCN1CC1CC1	i	100µM*	89µM*	-3%[70.6 µM]
CCc1nc2c(c(-c3ccc(O)cc3)n1)CN(C(=O)c1ccc(C(F)(F)F)cc1)CC2	/	0%	-28%	/
O=C(C1CCN(S(=O)(=O)c2cccc(C(F)(F)F)c2)CC1)N1CCC(c2ccccc2)CC1	/	22µM*	?	/
CCOc1ccc2c(n1)CCN(C(=O)c1ccc(OC)nc1OC)C2	i	-16%	-14%	10%
COc1cccc(NC(=O)c2ccc(CN3C(=O)NC4(CCOCC4)C3=O)cc2)c1	?	?	3%	-3%
O=c1n(-c2ccc(C(F)(F)F)cc2)nc2n1CCN(Cc1ccccc1)C2	i	7.9µM*!	?	1%
O=C(C1CCN(Cc2ccccc2-c2ccccc2F)CC1)N1CCC(Cc2ccccc2)CC1	/	35µM*	35µM*	/
CCN(CC)Cc1nc(C2(O)CCN(Cc3ccccc3C(F)(F)F)CC2)cs1	i	89µM*	?	8%[70.6 µM]
O=C(c1ccccc1F)N1CCCC(C(=O)N2CCCC(c3nc4ncccc4[nH]3)C2)C1 (stereo unspecified)	/	-19%	-15%	/
c1cncc(CN2CCNc3cc(-c4cn[nH]c4)ncc3C2)c1	?	?	i	-1%[70.6 µM]
O=C(Nc1ccc(Cl)cc1Cl)c1cccn2cncc12	45µM*	?	?	-19%[70.6 µM]
CC(C)CCN1CC[C@@H]2OCC(=O)N(Cc3c[nH]c4ccccc34)[C@H]2CC1	i	100µM*	?	-16%[70.6 µM]
Cc1ccc(C(=O)N[C@@H]2CN(Cc3ccncc3)C[C@H]2CN(C)C)cc1C	i	25µM*	-26%	3%
CCOC(=O)CN1C(=O)CN(C(=O)COC(C)=O)CCC(OC)c2ccccc21 (stereo unspecified)	/	-16%	?	/
Cn1ncc2c(C(=O)NCc3cccc(C(F)(F)F)c3)cc(-c3ccc([S+](C)(=O)[O-])cc3)nc21	/	i	0%	/
NCc1cccc(-c2cccc(Cl)c2)c1	/	?	89µM*	/
O=C1NCCCCCCN(Cc2ccncc2)[C@@H]2CN(Cc3ccccn3)CC[C@H]12	i	-1%	-12%	4%
CC(=O)Nc1ccccc1-c1c(C)nn2c1N(Cc1ccccc1)CCC2	i	?	?	-2%[70.6 µM]
O=C(c1ccc2nnc(-c3ccc(C(F)(F)F)cc3)n2c1)N1CCCC1	/	-22%	-17%	/
O=C(NCc1ccccc1F)c1ccc(-c2ccc(N3CCSCC3)nc2)cc1	?	?	-10%	-21%
O=C1CN(C(=O)c2ccc(F)cc2)CC(O)CN1Cc1ccc(Cl)cc1 (stereo unspecified)	/	-25%	?	/
O=C(c1ccccc1Cl)N1CCCC(c2nn(-c3cccc(Cl)c3)c(=O)[nH]2)C1 (stereo unspecified)	i	35µM*	35µM*	14%
Cn1ncc2c(C(=O)NCc3cccc(Cl)c3)cc(-c3ccsc3)nc21	/	32µM*	16µM*	/
COCCN1CCNc2nc(COc3cccc(C#N)c3)n(Cc3ccccc3)c2C1=O	i	?	-17%[138 µM]	-18%[70.6 µM]
NC(=O)c1cccc(CN2CCC3(Cc4ccccc4N(C(=O)c4ccc(Cl)cc4)C3)C2)c1 (stereo unspecified)	/	35µM*	?	/
COc1ccccc1CN1CC[C@@H]2OCC(=O)N(Cc3c[nH]c4ccccc34)[C@H]2CC1	i	?	?	-16%[70.6 µM]
